Among all 2,300 compounds or so, about 1,400 (61%) were called active. Another 29% or so got no clear call; they are omitted. Calls come from the whole dose curve; as a rule, active = well fitted inhibition curve with a large enough effect; inconclusive = small, poorly fitted or top-dose-only effect, or effect the other way; inactive = no such curve, though single readings can be large or run the other way. The set was probably picked from earlier hits. This is one part of the list.
Test: Confirmation screen for delayed death inhibitors of the malarial parasite plastid, 96 hour incubation; note: nearly all actives have a fitted effect of over 60% in size
Conditions: P. falciparum luciferase growth in erythrocytes; series mostly up to 28.7 µM
Summary of the method: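 Two-generation (96 h, 37 C) exposure of P. falciparum carrying an integrated firefly luciferase reporter in erythrocytes, 0.1% parasitemia and 2% hematocrit final, Albumax-supplemented RPMI. Luminescence decrease measures growth inhibition.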
Potency is the fitted concentration of half-maximal effect.

| Compound | Potency |
| --- | --- |
| CCc1ccccc1Nc1nc(N)nc(COC(=O)CCNS(=O)(=O)c2ccccc2)n1 | 12.6 µM (active) |
| O=C(C#Cc1ccccc1)Nc1cccc(F)c1 | 1 µM (active) |
| CCOC(=O)C(=Cc1ccc(Br)cc1)C(=O)OCC | 7.94 µM (active) |
| CCCSCCCNC(=O)c1ccccc1NC(=O)C1=CSCCO1 | 12.6 µM (active) |
| COc1ccc(NC(=O)NC2CCCCCCC2)c(OC)c1 | 11.2 µM (active) |
| CCc1ccc(Nc2n[n+](-c3ccccc3)c(-c3cccc(Cl)c3Cl)s2)cc1 | 2.82 µM (active) |
| CC1CCN(CCNC(=O)C2CCN(S(=O)(=O)c3cccc4nsnc34)CC2)CC1 | 7.94 µM (active) |
| CCC(=O)c1ccc(OCC(=O)NCC2(N3CCCCC3)CCCCC2)cc1 | 14.1 µM (active) |
| O=C(NC1CCCCC1)c1ccc(CS(=O)Cc2ccccc2Cl)o1 (centres undefined) | 12.6 µM (active) |
| CC(=O)Nc1cccc(Oc2ncnc3scc(-c4ccc(C(C)C)cc4)c23)c1 | 6.31 µM (active) |
| CCOc1cc(/C=C/c2cc(C(F)(F)F)[nH]c(=O)n2)ccc1O | 14.1 µM (active) |
| Fc1ccc(CSc2nncn2NCc2ccc3c(c2)OCO3)cc1 | inactive |
| COc1cccc(C(=O)/C=C/c2ccc(OCC#N)c(OC)c2)c1 | 3.98 µM (active) |
| Cc1onc(-c2c(F)cccc2Cl)c1-c1nnc(-c2ccc(C(F)(F)F)cc2)o1 | 6.31 µM (active) |
| COc1cnc(-c2ccccn2)nc1N(C)c1ccccc1 | 2 µM (active) |
| CCCn1c(CN2CCN(C(=O)OCC)CC2)nc2cc(NC(=O)C(C)C)ccc21 | 10 µM (active) |
| N#Cc1cc(Oc2cccc3cccnc23)c(-n2nnc3ccccc32)cc1C#N | 5.62 µM (active) |
| CC(=O)O[C@@]12CO[C@@H]1C[C@H](O)[C@@]1(C)C(=O)[C@H](O)C3=C(C)[C@@H](OC(=O)C(O)[C@@H](NC(=O)OC(C)(C)C)c4ccccc4)C[C@@](O)([C@@H](OC(=O)c4ccccc4)[C@H]21)C3(C)C (some centres undefined) | 0.141 µM (active) |
| O=C(Nc1ccc(F)cc1)c1ccc(CN2CCc3ccccc3C2)cc1 | 12.6 µM (active) |
| CCc1ccc(-c2nc3ccc(Br)cc3c(C(=O)O)c2C)s1 | inactive |
| Cc1ccsc1/C=N/NC(=O)c1nnn(-c2nonc2N)c1-c1ccc2c(c1)OCO2 | 0.891 µM (active) |
| COc1ccccc1N1CCN(C(=O)c2ccc3[nH]c4c(c3c2)CCCC4)CC1 | 11.2 µM (active) |
| Cc1ccc(-c2nn(C(C)(C)C)c3ncnc(N)c23)cc1 | 5.01 µM (active) |
| Cc1cccc2cc3c(nc12)SC(=NCC1CCCO1)N(Cc1ccco1)C3 (centres undefined) | 2 µM (active) |

| Compound | Potency |
| --- | --- |
| Cc1nnc(N2CCCC(C(=O)NCc3cccc(F)c3)C2)c2nn(-c3ccccc3)c(C)c12 (centres undefined) | 12.6 µM (active) |
| COc1ccc2nc3sc(C(=O)NCCN4CCc5ccccc5C4)cc3cc2c1 | 2.24 µM (active) |
| C/C(CC(=O)NC1CCCCC1)=N\NC(=O)COc1ccc(C)cc1Br | 15.8 µM (active) |
| COc1cc2c(cc1OC)[C@@H](NC(=O)C(C)C)[C@H](OCc1ccccc1)C2 | inactive |
| COc1ccc(C2(CCN)CC(C)N(C)CC2C)cc1 (centres undefined) | 15.8 µM (active) |
| CCOc1ccc(C(C)=O)cc1COc1ccc(-c2nnco2)cc1 | 11.2 µM (active) |
| Brc1cccc(OCCCCN2CCCCC2)c1 | 12.6 µM (active) |
| CCOC(=O)c1c(NC(=O)CSc2c[nH]c3ccccc23)sc2c1CCCC2 | 12.6 µM (active) |
| CC(=O)c1ccc(N/N=C(/C(N)=O)C2=NC(C)(C)Cc3ccccc32)cc1 | 6.31 µM (active) |
| C(=N\N(c1ccccc1)c1ccccc1)/c1ccccn1 | inactive |
| COc1ccccc1OCC(=O)Nc1nc2c(s1)CCCC2 | inactive |
| COc1ccc(-c2nc(N3CCN(C)CC3)sc2-c2ccc(OC)cc2)cc1 | 12.6 µM (active) |
| C#CCn1c(S(=O)(=O)Cc2ccc(C)cc2)nc(-c2ccccc2)c1-c1ccccc1 | 12.6 µM (active) |
| O=C(c1ccccc1)N1CCCC(c2ccc(Cl)cc2)=N1 | 12.6 µM (active) |
| CCOc1ccc(NC(=O)C[n+]2ccc(N(C)C)cc2)cc1 | 0.501 µM (active) |
| CSc1nnc(C)c(=O)[nH]1 | inactive |
| CC(=O)c1c(C)cc(C)c(CSc2nc(C)cc(=O)[nH]2)c1C | inactive |
| CC[C@]1([C@H]2O[C@@H]([C@@H]3O[C@](O)(CO)[C@@H](C)C[C@H]3C)C[C@H]2C)CC[C@@H]([C@]2(C)CC[C@@]3(C[C@@H](O)[C@@H](C)[C@@H]([C@H](C)[C@H](OC)[C@H](C)C(=O)O)O3)O2)O1 | 0.112 µM (active) |
| CCOc1ccc(S(=O)(=O)N2CCCC(C(=O)NC3CC3)C2)cc1Cl (centres undefined) | 10 µM (active) |
| Cc1ccccc1-n1c(SCC(=O)c2c(N)n(C3CC3)c(=O)[nH]c2=O)nnc1N1CCOCC1 | 7.94 µM (active) |
| COc1ccccc1N1CCN(C2CCCN(Cc3ccc(Cl)cc3)C2)CC1 (centres undefined) | 2.51 µM (active) |
| COCCN1CCCC(CNCc2cn(C)nc2-c2ccc(Oc3ccccc3)cc2)C1 (centres undefined) | 7.08 µM (active) |
| C#CCn1c(S(=O)(=O)Cc2ccc(F)cc2)nc(-c2ccccc2)c1-c1ccccc1 | 12.6 µM (active) |
| Cn1c2ccccc2c(=O)c2ccc(C#Cc3ccc(N)cc3)cc21 | 11.2 µM (active) |

| Compound | Potency |
| --- | --- |
| COc1cc2cc(CN(CCc3ccccc3C)C(=S)NCCCN3CCOCC3)c(=O)[nH]c2cc1OC | 4.47 µM (active) |
| O=C(Nc1ccc(C2=NCCN2)cc1)c1ccc(C(=O)Nc2ccc(C3=NCCN3)cc2)c(Cl)c1 | 0.0708 µM (active) |
| CC1CCN(CCc2nc3cc(NS(=O)(=O)c4ccc(F)cc4)ccc3n2C)CC1 | 12.6 µM (active) |
| CS(=O)(=O)c1ccc(-c2nnc(NC(=O)c3ccc(S(=O)(=O)N4CCCC4)cc3)o2)cc1 | 15.8 µM (active) |
| Cc1cccc(N2CCN(C3=NC(=O)C(Cc4ccccc4)S3)CC2)c1 (centres undefined) | 1.58 µM (active) |
| N=C(N)c1ccc(/C=C/c2ccc(C(=N)N)cc2O)cc1 | 0.251 µM (active) |
| COc1cc(NC(=O)C2CCN(S(=O)(=O)c3ccc(N4CCCC4=O)cc3)CC2)cc(OC)c1 | 5.01 µM (active) |
| Cc1cc(NC(=O)CN2C(=O)NC(c3ccccc3)(c3ccc(C)c(C)c3)C2=O)no1 (centres undefined) | 11.2 µM (active) |
| CCOC(=O)C1CCCCN1Cc1cccc(OCc2ccccc2)c1 (centres undefined) | 12.6 µM (active) |
| Cc1ccc(CNC(=O)COc2ccccc2-c2ccccc2)cc1 | 11.2 µM (active) |
| Cc1cccc(N(Cc2ccccc2)C(=O)CN2C(=O)NC3(CCCCC3C)C2=O)c1 (centres undefined) | 11.2 µM (active) |
| Cc1cc(=O)oc2c1ccc1oc(/C(=N/O)c3ccccc3)c(C)c12 | 4.47 µM (active) |
| COc1cccc(NC(=O)CSc2ccc3nnc(CCNC(=O)c4ccccc4)n3n2)c1 | inactive |
| CCCCCCCOc1ccc(C2(C)NC(=O)NC2=O)cc1 (centres undefined) | 8.91 µM (active) |
| Cc1cc(=O)n2nc(N3CCC(C(=O)NCc4ccc(Cl)cc4)CC3)sc2n1 | 10 µM (active) |
| O=C(O)CCNS(=O)(=O)c1cccc(Br)c1 | inactive |
| C/C(=N\NC(=S)NCC(C)(C)C)c1cc(F)cc(F)c1O | 11.2 µM (active) |
| COC(=O)[C@@]12CCCN1[C@H](c1ccc(-c3cccc(Cl)c3)c(OC)c1)[C@H]1C(=O)N(C)C(=O)[C@H]12 | 1.12 µM (active) |
| COc1ccc(CCC(C)N2CCC(Oc3ccc(C(=O)N4CCCC4)cc3)CC2)cc1 (centres undefined) | 10 µM (active) |
| O=C(COc1ccccc1)NNc1c2ccccc2nc2ccccc12 | 5.01 µM (active) |
| O=C(NC(=S)Nc1nc(-c2ccccc2)cs1)c1cccnc1 | 12.6 µM (active) |
| CCOC(=O)N1CCN(C(=O)c2ccc(Cl)c(S(=O)(=O)N3CCCC3)c2)CC1 | 12.6 µM (active) |
| COc1ccc(NC(=O)C#Cc2ccccc2)cc1 | 7.94 µM (active) |
| Cc1cc(C)c(C(=O)/C=C/c2cccc3ccccc23)c(=O)[nH]1 | 6.31 µM (active) |

| Compound | Potency |
| --- | --- |
| Cc1ccc(-n2nnnc2Sc2nc([N+](=O)[O-])nn2C)cc1C | 3.16 µM (active) |
| S=c1[nH]nc(COc2ccccc2)n1/N=C/C(Cl)=C/c1ccccc1 | 12.6 µM (active) |
| Cc1ccc(C)c(/C=C/C(=O)c2ccccc(=O)c2O)c1 | 11.2 µM (active) |
| CN(C)S(=O)(=O)c1ccc(Cl)c(NC(=O)CN2C(=O)NC(C)(C3CC3)C2=O)c1 (centres undefined) | 12.6 µM (active) |
| CCOc1ccccc1NC(=O)COc1coc(CN2CCc3ccccc3C2)cc1=O | 11.2 µM (active) |
| CCOc1ccccc1CN1CCN(Cc2ccc3cccc(OC)c3n2)CC1CCO (centres undefined) | 12.6 µM (active) |
| COc1ccc(OC)c(CCNC(=O)CCn2nc(C)c3c(C)n(-c4ccccc4)nc3c2=O)c1 | 5.62 µM (active) |
| O=C1C(=O)c2ccccc2C(O)=C1C1CCC(c2ccc(Cl)cc2)CC1 (centres undefined) | 0.0158 µM (active) |
| CC(c1ccco1)N(C(=O)c1cc(Cl)cc(Cl)c1)c1ccccn1 (centres undefined) | 12.6 µM (active) |
| COc1cc(-c2ccc(Nc3ccccc3C(=O)O)c(OC)c2)ccc1Nc1ccccc1C(=O)O | 10 µM (active) |
| CN(Cc1ccccc1Cl)C(=O)C1CCC(=O)N(CCc2cccc(F)c2)C1 (centres undefined) | 7.94 µM (active) |
| COc1cccc([C@@H]2Oc3ccc(OC)cc3C(=O)[C@H]2O)c1 | 7.08 µM (active) |
| CC(=O)c1c(C)[nH]c(C(=O)COC(=O)COc2ccccc2F)c1C | inactive |
| Cc1[nH]c(=O)c(C(=O)/C=C/c2ccccc2)c2c1CCCC2 | 4.47 µM (active) |
| CCN(C(=O)c1cc2c(=O)n3ccccc3nc2n1CCCOC)C1CCCCC1 | 10 µM (active) |
| CCO[C@H]1OC(C(=O)N2CCN(Cc3ccccc3)CC2)=C[C@@H](c2ccc(C(F)(F)F)cc2)[C@@H]1CCCO | 3.16 µM (active) |
| CCOC(=O)c1c(C)[nH]c(C(=O)Nc2cc(OCC)c(N3CCOCC3)cc2OCC)c1C | 2.51 µM (active) |
| COC(=O)C1=C(C)Nc2ncnn2C1c1ccccn1 (centres undefined) | inactive |
| CCN1C/C(=C/c2ccc(OC)c(O)c2)C(=O)/C(=C/c2ccc(OC)c(O)c2)C1 | 14.1 µM (active) |
| COCCn1c(SC(C)C(=O)Nc2ncc(Cl)cc2Cl)nc2ccccc21 (centres undefined) | 15.8 µM (active) |
| CSc1ccccc1OCc1cc(C(=O)NCCCn2nc(C)cc2C)no1 | 12.6 µM (active) |
| CSCCC(NC(=O)c1ccccc1Cl)C(=O)N1CCN(C(c2ccccc2)c2ccccc2)CC1 (centres undefined) | 3.98 µM (active) |

Reference: PubChem BioAssay AID504848 (National Center for Advancing Translational Sciences (NCATS), 2011)
